Data from the supplement of paper PMC11634586.
Counter-ions that a name gives are not always drawn. Unmarked numbers belong to inactive results.

system: NCI-H1688; test: inhibition of cell viability relative to untreated control (fraction); higher = stronger growth inhibition, active = 0.5 or more; conditions: 30 µM; 24 h
How it was run: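 After seeding at 3 × 10^3 cells/well in 96-well plates and a 24 h wait, NCI-H1688 small cell lung cancer cells received a natural compound library (TargetMol) at 30 µM for 24 h, kept at 37°C with 5% CO2. Triplicate readings of Cell Counting Kit-8 absorbance at 450 nm measured viability. Each value is the inhibition of cell viability as a fraction, derived from viability normalised to untreated cells.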

SMILES	inhibition of cell viability
O[C@H]1[C@H](O)[C@@H](O)[C@H](O)[C@@H](O)[C@H]1O [Inositol]	-0.137
O=C(O)[C@H](O)Cc1ccc(O)c(O)c1 [Danshensu]	0.318
O=C(O)CCC(=O)O [Succinic acid]	0.0297
OC[C@@H](O)[C@@H](O)[C@H](O)[C@@H](O)CO [D-Sorbitol]	-0.224
O=c1c(O)c(-c2ccc(O)cc2)oc2cc(O)cc(O)c12 [Kaempferol]	-0.00334
CC[C@]12CCCN3CCc4c(n(c5ccccc45)[C@@](O)(C(=O)OC)C1)[C@@H]32 [Vincamine]	0.408
N[C@H]1C(O)O[C@H](CO)[C@@H](O)[C@@H]1O (stereo partly drawn) [Glucosamine]	-0.173
CC(C)[C@@H](C)/C=C/[C@@H](C)[C@H]1CC[C@H]2C3=CC=C4C[C@@H](O)CC[C@]4(C)[C@H]3CC[C@]12C [Ergosterol]	-0.172
C[C@H](CCC(=O)NCC(=O)O)[C@H]1CC[C@H]2[C@@H]3[C@H](O)C[C@@H]4C[C@H](O)CC[C@]4(C)[C@H]3C[C@H](O)[C@]12C [Glycocholic acid]	-0.11
O=c1c(-c2ccc(O)cc2)coc2cc(O[C@@H]3O[C@H](CO)[C@@H](O)[C@H](O)[C@H]3O)cc(O)c12 [Genistin]	0.279
C[C@H]1[C@H](OC(=O)CCC(=O)O)O[C@@H]2O[C@@]3(C)CC[C@H]4[C@H](C)CC[C@@H]1[C@@]24OO3 [Artesunate]	0.726 (active)
C[C@H](CCC(=O)NCCS(=O)(=O)O)[C@H]1CC[C@H]2[C@@H]3[C@H](O)C[C@@H]4C[C@H](O)CC[C@]4(C)[C@H]3C[C@H](O)[C@]12C [Taurocholic acid sodium salt hydrate]	-0.0242
COc1cc2ccc(=O)oc2cc1OC [Scoparone]	-0.0332
Cc1cccc2c3c(ccc12)C1=C(C(=O)C3=O)[C@@H](C)CO1 [Dihydrotanshinone I]	0.992 (active)
NC(=O)CC[C@H](N)C(=O)O [L-Glutamine]	-0.0181
O=c1c2ccccc2oc2ccccc12 [Xanthone]	-0.129
NCCCNCCCCNCCCN [Spermine]	-0.283
COc1c2ccoc2cc2oc(=O)ccc12 [Bergapten]	0.298
OC[C@H]1O[C@H](OC[C@H]2O[C@H](OC[C@H]3O[C@H](O[C@]4(CO)O[C@H](CO)[C@@H](O)[C@@H]4O)[C@H](O)[C@@H](O)[C@@H]3O)[C@H](O)[C@@H](O)[C@H]2O)[C@H](O)[C@@H](O)[C@H]1O [D-Stachyose tetrahydrate]	-0.0317
C[C@H](CCC(=O)O)[C@H]1CC[C@H]2[C@@H]3[C@H](O)C[C@@H]4C[C@H](O)CC[C@]4(C)[C@H]3C[C@H](O)[C@]12C [Cholic Acid]	-0.419
NCCCS(=O)(=O)O [Homotaurine]	0.357
C=C[C@@]1(C)CC(=O)[C@]2(O)[C@@]3(C)[C@@H](O)CCC(C)(C)[C@@H]3[C@H](O)[C@H](OC(C)=O)[C@@]2(C)O1 [Forskolin]	0.166
COc1ccc([C@@H]2OC[C@H]3[C@@H]2CO[C@@H]3c2ccc(O[C@@H]3O[C@H](CO)[C@@H](O)[C@H](O)[C@H]3O)c(OC)c2)cc1OC [Forsythin]	-0.0217
COc1cc2c(c(OC)c1OC)-c1c(cc3c(c1OC)OCO3)CC(C)C(C)C2 (stereo not drawn) [Schizandrin B]	-0.0395
Cc1ncc(C[n+]2csc(CCO)c2C)c(N)n1 [Thiamine hydrochloride]	-0.123
COc1cc(CNC(=O)CCCC/C=C/C(C)C)ccc1O [Capsaicin]	0.0438
CC1(C)CC[C@]2(C(=O)O)[C@H](O)C[C@]3(C)C(=CC[C@@H]4[C@@]5(C)CC[C@H](O)C(C)(C)[C@@H]5CC[C@]43C)[C@H]2C1 [Echinocystic acid]	0.139
O=c1oc2ccccc2c(O)c1Cc1c(O)c2ccccc2oc1=O [Dicumarol]	0.308
